Measurements reported in publication PMC7862700, “An all-to-all approach to the identification of sequence-specific readers for epigenetic DNA modifications on cytosine”.

What was measured:
Experiment in all cases: DAPPL (digital affinity profiling via proximity ligation, sequencing); 10 mM Tris-HCl pH 7.5, 50 mM NaCl, 1 mM DTT, 4% glycerol, room temperature, 30 min; GST-TFs on glutathione beads, 16-mer random dsDNA library, 0.1% formaldehyde crosslink after washing; high values mean tight binding
Details in all cases: protein: recombinant; tags: N-terminal GST; dsDNA, one strand shown
FLI1 = target: T1, FLI1 (Homo sapiens, UniProt Q01543 1-452)
T1 sequence: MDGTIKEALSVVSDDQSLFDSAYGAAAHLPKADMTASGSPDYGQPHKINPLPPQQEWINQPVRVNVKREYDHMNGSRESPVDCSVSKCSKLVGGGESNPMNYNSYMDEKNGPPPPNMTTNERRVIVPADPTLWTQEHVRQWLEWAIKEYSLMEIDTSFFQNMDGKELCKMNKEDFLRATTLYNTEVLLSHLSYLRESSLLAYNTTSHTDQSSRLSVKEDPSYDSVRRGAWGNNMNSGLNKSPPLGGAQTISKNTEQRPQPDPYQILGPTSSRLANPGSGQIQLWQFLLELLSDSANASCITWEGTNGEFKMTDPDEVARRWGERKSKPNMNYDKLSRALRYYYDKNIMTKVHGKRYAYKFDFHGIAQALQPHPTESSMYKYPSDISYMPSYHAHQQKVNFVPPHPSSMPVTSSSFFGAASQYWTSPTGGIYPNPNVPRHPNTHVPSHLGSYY
In short: (§1)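 Yeast served to express human transcription factors as GST fusions, which were then captured on glutathione beads and labelled with DNA barcodes. Pooled with a tag-only sample, they were incubated with 200 nmole of a 16-mer random double-stranded DNA library for 30 min at room temperature in Tris/NaCl/DTT/glycerol buffer, washed, crosslinked with 0.1% formaldehyde, ligated by proximity, amplified by PCR and sequenced. Dividing each hexamer's read frequency for a factor by its frequency for the tag-only sample gives the binding signal.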

ELK1 = target: T2, ELK1 (Homo sapiens, UniProt P19419 1-428)
T2 sequence: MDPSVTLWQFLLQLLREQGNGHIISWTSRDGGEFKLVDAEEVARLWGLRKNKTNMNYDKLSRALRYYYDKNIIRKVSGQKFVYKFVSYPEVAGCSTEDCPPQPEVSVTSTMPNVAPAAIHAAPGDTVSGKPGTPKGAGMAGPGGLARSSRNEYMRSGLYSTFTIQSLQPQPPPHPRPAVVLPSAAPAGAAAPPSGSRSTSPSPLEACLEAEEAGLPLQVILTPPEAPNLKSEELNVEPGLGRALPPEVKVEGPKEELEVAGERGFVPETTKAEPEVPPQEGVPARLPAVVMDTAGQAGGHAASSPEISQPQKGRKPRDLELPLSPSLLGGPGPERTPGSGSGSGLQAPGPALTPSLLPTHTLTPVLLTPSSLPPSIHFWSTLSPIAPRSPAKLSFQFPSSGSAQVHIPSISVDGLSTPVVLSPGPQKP
In short: as §1

GABPA = target: T3, GABPA (Homo sapiens, UniProt Q06546 1-454)
T3 sequence: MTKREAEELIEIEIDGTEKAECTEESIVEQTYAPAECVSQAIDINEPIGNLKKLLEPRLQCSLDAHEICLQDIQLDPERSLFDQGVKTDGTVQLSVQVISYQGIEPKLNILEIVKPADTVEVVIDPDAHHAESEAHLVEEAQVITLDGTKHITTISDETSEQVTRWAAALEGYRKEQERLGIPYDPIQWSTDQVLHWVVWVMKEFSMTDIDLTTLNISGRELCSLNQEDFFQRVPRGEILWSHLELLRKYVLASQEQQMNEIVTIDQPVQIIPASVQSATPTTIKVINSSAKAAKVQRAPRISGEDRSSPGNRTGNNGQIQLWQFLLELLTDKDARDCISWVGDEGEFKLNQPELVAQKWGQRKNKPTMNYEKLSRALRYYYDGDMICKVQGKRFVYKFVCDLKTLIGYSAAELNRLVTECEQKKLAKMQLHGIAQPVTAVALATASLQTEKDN
In short: as §1

ERG = target: T4, ERG (Homo sapiens, UniProt P11308 1-479)
T4 sequence: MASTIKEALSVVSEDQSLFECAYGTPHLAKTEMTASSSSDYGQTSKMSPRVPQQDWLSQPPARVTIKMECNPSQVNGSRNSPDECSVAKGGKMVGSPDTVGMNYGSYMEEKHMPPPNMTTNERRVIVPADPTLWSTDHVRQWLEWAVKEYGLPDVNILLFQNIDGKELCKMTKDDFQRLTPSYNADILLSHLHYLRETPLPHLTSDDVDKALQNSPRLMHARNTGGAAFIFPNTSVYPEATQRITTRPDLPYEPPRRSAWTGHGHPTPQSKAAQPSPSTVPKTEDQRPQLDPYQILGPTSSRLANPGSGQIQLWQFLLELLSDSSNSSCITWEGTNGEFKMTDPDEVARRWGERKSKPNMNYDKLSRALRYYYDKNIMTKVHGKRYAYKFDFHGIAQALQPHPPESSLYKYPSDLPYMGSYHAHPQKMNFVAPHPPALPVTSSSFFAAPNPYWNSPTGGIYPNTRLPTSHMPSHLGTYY
In short: as §1

ELF1 = ELF1 (Homo sapiens, UniProt P32519 1-619)
In short: as §1

EHF = target: T5, EHF (Homo sapiens, UniProt Q9NZC4 1-300)
T5 sequence: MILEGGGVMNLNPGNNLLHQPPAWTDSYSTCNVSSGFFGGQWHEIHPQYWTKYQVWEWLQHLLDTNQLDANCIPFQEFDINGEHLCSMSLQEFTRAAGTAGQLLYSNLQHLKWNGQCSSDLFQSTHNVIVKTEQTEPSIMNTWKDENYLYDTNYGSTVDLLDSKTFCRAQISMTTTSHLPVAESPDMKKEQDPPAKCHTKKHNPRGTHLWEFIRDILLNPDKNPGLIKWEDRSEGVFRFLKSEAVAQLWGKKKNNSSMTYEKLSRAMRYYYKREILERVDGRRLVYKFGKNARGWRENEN
In short: as §1

SPIB = SPIB (Homo sapiens, UniProt Q01892 1-262)
In short: as §1

SPIC = target: T6, SPIC (Homo sapiens, UniProt Q8N5J4 1-248)
T6 sequence: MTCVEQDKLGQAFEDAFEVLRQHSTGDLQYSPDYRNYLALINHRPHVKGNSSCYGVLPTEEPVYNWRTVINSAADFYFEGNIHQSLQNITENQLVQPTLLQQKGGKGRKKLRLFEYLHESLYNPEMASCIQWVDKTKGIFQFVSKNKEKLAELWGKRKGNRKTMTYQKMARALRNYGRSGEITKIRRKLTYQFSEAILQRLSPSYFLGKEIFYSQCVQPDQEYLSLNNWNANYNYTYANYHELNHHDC
In short: as §1

ELF4 = ELF4 (Homo sapiens, UniProt Q99607 1-663)
In short: as §1

ELF4, sequence (Q99607 whole entry): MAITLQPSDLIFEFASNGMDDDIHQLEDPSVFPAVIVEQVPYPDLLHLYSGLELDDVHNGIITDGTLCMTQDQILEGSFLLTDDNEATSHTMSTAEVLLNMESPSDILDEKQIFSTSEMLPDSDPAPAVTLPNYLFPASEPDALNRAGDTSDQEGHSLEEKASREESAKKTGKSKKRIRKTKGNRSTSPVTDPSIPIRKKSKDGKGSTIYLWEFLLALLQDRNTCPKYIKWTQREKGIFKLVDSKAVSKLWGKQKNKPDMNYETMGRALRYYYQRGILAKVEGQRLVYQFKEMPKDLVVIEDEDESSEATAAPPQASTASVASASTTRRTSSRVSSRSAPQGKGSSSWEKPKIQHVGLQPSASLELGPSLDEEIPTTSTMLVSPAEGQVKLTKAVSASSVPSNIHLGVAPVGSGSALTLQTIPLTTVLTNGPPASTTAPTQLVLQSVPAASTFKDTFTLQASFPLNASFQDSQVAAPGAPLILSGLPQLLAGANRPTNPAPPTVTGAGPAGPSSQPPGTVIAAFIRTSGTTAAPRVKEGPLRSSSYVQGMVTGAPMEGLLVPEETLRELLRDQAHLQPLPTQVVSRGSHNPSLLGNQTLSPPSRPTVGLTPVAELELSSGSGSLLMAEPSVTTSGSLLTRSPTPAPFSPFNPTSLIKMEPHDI
SPIB, sequence (Q01892 whole entry): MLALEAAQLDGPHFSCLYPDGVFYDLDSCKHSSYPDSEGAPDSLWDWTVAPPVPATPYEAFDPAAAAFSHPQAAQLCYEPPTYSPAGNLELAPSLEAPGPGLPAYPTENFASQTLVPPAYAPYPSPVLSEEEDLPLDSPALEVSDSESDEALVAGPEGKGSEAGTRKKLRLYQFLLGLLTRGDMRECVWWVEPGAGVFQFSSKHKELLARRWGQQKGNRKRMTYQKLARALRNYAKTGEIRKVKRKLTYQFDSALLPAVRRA
ELF1, sequence (P32519 whole entry): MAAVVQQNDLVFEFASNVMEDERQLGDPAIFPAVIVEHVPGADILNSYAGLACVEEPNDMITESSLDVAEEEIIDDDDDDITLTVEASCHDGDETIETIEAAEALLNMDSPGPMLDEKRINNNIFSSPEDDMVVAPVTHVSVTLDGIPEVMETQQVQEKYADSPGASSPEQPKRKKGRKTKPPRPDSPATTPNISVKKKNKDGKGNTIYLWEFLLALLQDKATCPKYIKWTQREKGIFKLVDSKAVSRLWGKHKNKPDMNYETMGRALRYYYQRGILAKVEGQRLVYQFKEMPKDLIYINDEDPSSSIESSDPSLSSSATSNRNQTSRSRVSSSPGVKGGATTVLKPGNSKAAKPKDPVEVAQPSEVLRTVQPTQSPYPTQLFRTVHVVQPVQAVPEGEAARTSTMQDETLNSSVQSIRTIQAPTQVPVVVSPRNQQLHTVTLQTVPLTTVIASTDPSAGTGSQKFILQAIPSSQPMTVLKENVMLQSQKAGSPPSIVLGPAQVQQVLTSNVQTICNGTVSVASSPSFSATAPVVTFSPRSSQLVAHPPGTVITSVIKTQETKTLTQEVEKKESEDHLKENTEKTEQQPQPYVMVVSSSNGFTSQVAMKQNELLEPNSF

**Q.** With ACAGCC as the sequence, how does the binding signal (FLI1) read?
**A.** Its binding signal is 1 fold enrichment (6-mer frequency, TF over GST control).

**Q.** What about the binding signal (ELK1) of the same sequence?
**A.** The binding signal was 1.1 fold enrichment (6-mer frequency, TF over GST control).

**Q.** And the binding signal (GABPA)?
**A.** The binding signal was 1.07 fold enrichment (6-mer frequency, TF over GST control).

**Q.** What about the binding signal (ERG) of the same sequence?
**A.** Its binding signal is 1.02 fold enrichment (6-mer frequency, TF over GST control).

**Q.** And the binding signal (ELF1)?
**A.** Its binding signal is 1.11 fold enrichment (6-mer frequency, TF over GST control).

**Q.** And the binding signal (EHF)?
**A.** The binding signal was 1.11 fold enrichment (6-mer frequency, TF over GST control).

**Q.** What about the binding signal (SPIB) of the same sequence?
**A.** Its binding signal is 1.03 fold enrichment (6-mer frequency, TF over GST control).

**Q.** And the binding signal (SPIC)?
**A.** Its binding signal is 1.08 fold enrichment (6-mer frequency, TF over GST control).

**Q.** And the binding signal (ELF4)?
**A.** Its binding signal is 1.11 fold enrichment (6-mer frequency, TF over GST control).
